For seven compounds, growth results are on record in PubChem BioAssay (NCI).

Some test systems named below: DU-145 prostate; K-562 leukemia; MALME-3M melanoma; MDA-MB-231 breast; RXF 393 renal; SF-268 CNS; SF-295 CNS; SF-539 CNS; UACC-257 melanoma; M14 melanoma; HCT-15 colon; HT29 colon; SNB-75 CNS; SNB-19 CNS; U251 CNS; PC-3 prostate; SK-MEL-5 melanoma; UACC-62 melanoma; LOX IMVI melanoma; SK-MEL-28 melanoma.
Test in all cases: NCI-60 one-dose screen, 48 h (100 = growth as untreated, 0 = no growth, -100 = all killed)
What all share (settings): 10 µM unless noted

Molecules are shown by their SMILES. “And” between values parts separate entries of the source, which are not always exact repeats. Identical values can stand only once. This is part of a sample that, as a whole, favours compounds with a hit. Of some 83,000 tested, about 20% had one in any assay.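 Plates (96-well) were seeded with cells, treated with compound at one concentration, and incubated for 48 hours before percent growth was determined.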 The source made the active and inactive calls. Rule for the calls: active = growth percent below 10; inactive = the rest.

Turning to `O=C(CCl)Nc1ccc(C(=O)/C=C/c2cc3ccccc3nc2Cl)cc1`, the growth in the experiment on DU-145 prostate was -84.1% (active) and 46.7% (inactive); in the experiment on K-562 leukemia, -59.7% (active) and 28.6% (inactive); with MALME-3M melanoma, -87.2% (active) and 48.9% (inactive); with MDA-MB-231 breast, -91.6% (active) and 63.6% (inactive); in the experiment with RXF 393 renal it was -85.3% (active) and 36.2% (inactive); in the experiment on SF-268 CNS it was -15.5% (active) and 29.3% (inactive). The growth is -25.5% (active) and 42.3% (inactive) in the experiment with SF-295 CNS; -99.1% (active) and 13.3% (inactive) in the experiment with SF-539 CNS; 24.4% (inactive) and 58.7% (inactive) with UACC-257 melanoma; -62.3% (active) and 42.9% (inactive) in the experiment with M14 melanoma; -85.4% (active) and 19.7% (inactive) in the experiment with HCT-15 colon; 2.8% (active) and 65% (inactive) in the experiment with HT29 colon. For the same compound, the growth was 51.2% (inactive) and 68% (inactive) with SNB-75 CNS; -80% (active) and 46.6% (inactive) in the experiment on SNB-19 CNS; -83.8% (active) and 39.7% (inactive) in the experiment on U251 CNS; 11.1% (inactive) and 56.4% (inactive) with PC-3 prostate; -78.4% (active) and 62.4% (inactive) with SK-MEL-5 melanoma; -33.3% (active) and 12.9% (inactive) with UACC-62 melanoma. Moreover, the growth with LOX IMVI melanoma is -97.9% (active) and 3.63% (active); in the experiment on SK-MEL-28 melanoma, -69.5% (active) and 46.2% (inactive).

Consider `Cc1cc(C(NC(=O)CCCCCNc2cccc3c2C(=O)N(C2CCC(=O)CC2=O)C3=O)c2cccc(N(C)C)c2)c(O)c2ncccc12` (stereo not given), for which the growth is 27.5% (inactive) in the experiment on DU-145 prostate; 9.86% (active) in the experiment with K-562 leukemia; -11.8% (active) in the experiment on MALME-3M melanoma; -22.2% (active) in the experiment on MDA-MB-231 breast; 32.1% (inactive) in the experiment with RXF 393 renal; 20.5% (inactive) in the experiment on SF-268 CNS. The growth in the experiment with SF-295 CNS is 2.01% (active); with SF-539 CNS, 1.5% (active); in the experiment on UACC-257 melanoma, 1.91% (active); in the experiment on M14 melanoma, -26.5% (active); in the experiment with HCT-15 colon, 8.01% (active); in the experiment on HT29 colon, 28.6% (inactive). Further, the growth is 32.9% (inactive) with SNB-75 CNS; 10.1% (inactive) with SNB-19 CNS; 17.6% (inactive) in the experiment on U251 CNS; 7.35% (active) in the experiment on PC-3 prostate; -70.1% (active) in the experiment with SK-MEL-5 melanoma; -6.03% (active) in the experiment on UACC-62 melanoma. Further, the figures for the growth with LOX IMVI melanoma and in the experiment with SK-MEL-28 melanoma were 0.535% (active) and 10.7% (inactive), respectively.

For `Nc1nn2c(-c3cc4ccccc4oc3=O)ccnc2c1N=Nc1ccccc1`, the growth is 90.6% (inactive) in the experiment on DU-145 prostate; 67.2% (inactive) with K-562 leukemia; 81.9% (inactive) in the experiment with MALME-3M melanoma; -34.8% (active) in the experiment with MDA-MB-231 breast; 2.06% (active) in the experiment on RXF 393 renal; 61.8% (inactive) with SF-268 CNS. In addition, the growth with SF-295 CNS was 72.3% (inactive); in the experiment on SF-539 CNS, -62.4% (active); in the experiment with UACC-257 melanoma, 109% (inactive); with M14 melanoma it was 92.1% (inactive); in the experiment with HCT-15 colon it was 82.5% (inactive); in the experiment with HT29 colon it was 124% (inactive). The growth in the experiment on SNB-75 CNS is 40% (inactive); with SNB-19 CNS it was 4.86% (active); with U251 CNS it was 6.17% (active); in the experiment on PC-3 prostate, 82.5% (inactive); in the experiment on SK-MEL-5 melanoma, 67.6% (inactive); with UACC-62 melanoma it was 92.7% (inactive). Moreover, the growth was 34% (inactive) in the experiment on LOX IMVI melanoma and 90.2% (inactive) in the experiment on SK-MEL-28 melanoma.

`CCC(=O)c1cc(C(=O)OC)c2ccc3c4ccccc4ccc3n12`: the growth was 93.5% (inactive) with DU-145 prostate; 91.5% (inactive) with K-562 leukemia; 71.9% (inactive) in the experiment on MALME-3M melanoma; 69.9% (inactive) in the experiment on MDA-MB-231 breast; 82.1% (inactive) with RXF 393 renal; 89.3% (inactive) in the experiment with SF-268 CNS. The growth is 77.6% (inactive) in the experiment on SF-295 CNS; 88.2% (inactive) in the experiment on SF-539 CNS; 99.7% (inactive) in the experiment on UACC-257 melanoma; 105% (inactive) in the experiment on M14 melanoma; 91.4% (inactive) in the experiment on HCT-15 colon; 73.3% (inactive) with HT29 colon. For the same compound, the growth was 47% (inactive) in the experiment on SNB-75 CNS; 66.9% (inactive) in the experiment with SNB-19 CNS; 21.9% (inactive) in the experiment with U251 CNS; 92.6% (inactive) in the experiment with PC-3 prostate; 93.8% (inactive) in the experiment with SK-MEL-5 melanoma; 89.6% (inactive) in the experiment with UACC-62 melanoma. The growth in the experiment on LOX IMVI melanoma is 77.9% (inactive); with SK-MEL-28 melanoma it was 99.6% (inactive).

Consider `Cc1ccc(C(=O)Nc2cc(-n3ccnc3)cc(C(F)(F)F)c2)cc1-n1cc(-c2cnc3cccnn23)nn1`, for which the growth was 111% (inactive) in the experiment with DU-145 prostate; 9.87% (active) in the experiment with K-562 leukemia; -7.64% (active) in the experiment with MALME-3M melanoma; 31.5% (inactive) in the experiment with MDA-MB-231 breast; 94.8% (inactive) in the experiment on RXF 393 renal; 120% (inactive) in the experiment on SF-268 CNS. Also, the growth with SF-295 CNS was 107% (inactive); with SF-539 CNS, 84.7% (inactive); with UACC-257 melanoma, 47.8% (inactive); with M14 melanoma, 25.4% (inactive); with HCT-15 colon it was 97.4% (inactive); in the experiment with HT29 colon, 39.2% (inactive). For the same compound, the growth in the experiment with SNB-75 CNS is 132% (inactive); in the experiment on SNB-19 CNS, 118% (inactive); with U251 CNS, 112% (inactive); in the experiment with PC-3 prostate it was 123% (inactive); with SK-MEL-5 melanoma, 73% (inactive); in the experiment with UACC-62 melanoma, 19.5% (inactive). The growth in the experiment with LOX IMVI melanoma is 39.4% (inactive); with SK-MEL-28 melanoma, 34.6% (inactive).

In the case of `COc1ccc2[nH]c(=O)cc(-n3ncc(C(=O)/C=C/c4cc(OC)c(OC)c(OC)c4)c3C)c2c1`, the growth is -2.23% (active) in the experiment with DU-145 prostate; 1.01% (active) with K-562 leukemia; -25.7% (active) in the experiment with MALME-3M melanoma; 1.48% (active) in the experiment with MDA-MB-231 breast; -74.8% (active) in the experiment with RXF 393 renal; 8.19% (active) in the experiment with SF-268 CNS. Besides, the growth was 11.3% (inactive) with SF-295 CNS; -59.8% (active) with SF-539 CNS; -6.58% (active) in the experiment with UACC-257 melanoma; -48.3% (active) in the experiment with M14 melanoma; -27.1% (active) in the experiment on HCT-15 colon; -27.4% (active) in the experiment on HT29 colon. Also, the growth was 32.2% (inactive) in the experiment with SNB-75 CNS; 19.8% (inactive) with SNB-19 CNS; -67.4% (active) in the experiment on U251 CNS; 7.18% (active) with PC-3 prostate; -93.9% (active) in the experiment on SK-MEL-5 melanoma; -69.5% (active) with UACC-62 melanoma. Further, the values for the growth in the experiment with LOX IMVI melanoma and in the experiment with SK-MEL-28 melanoma were -85.6% (active) and -77.1% (active), respectively.

`COC(=O)c1cc(C(=O)C(Br)Br)n2c1ccc1c3ccccc3ccc12`: the growth was 52.2% (inactive) in the experiment with DU-145 prostate; 52.3% (inactive) in the experiment with K-562 leukemia; 65.6% (inactive) in the experiment with MALME-3M melanoma; 67.7% (inactive) in the experiment with MDA-MB-231 breast; 141% (inactive) with RXF 393 renal; 68% (inactive) with SF-268 CNS. The growth is 54% (inactive) with SF-295 CNS; 54.9% (inactive) in the experiment on SF-539 CNS; 80.1% (inactive) in the experiment on UACC-257 melanoma; 75.1% (inactive) in the experiment with M14 melanoma; 34.2% (inactive) with HCT-15 colon; 63.1% (inactive) in the experiment on HT29 colon. Also, the growth in the experiment on SNB-75 CNS is 66.4% (inactive); in the experiment with SNB-19 CNS, 58.6% (inactive); with U251 CNS, 44.3% (inactive); with PC-3 prostate, 56.3% (inactive); with SK-MEL-5 melanoma, 61.7% (inactive); in the experiment on UACC-62 melanoma, 51.8% (inactive). In addition, the results for the growth in the experiment with LOX IMVI melanoma and in the experiment on SK-MEL-28 melanoma were 41.4% (inactive) and 105% (inactive), respectively.
